PubChem BioAssay AID686978 (National Center for Advancing Translational Sciences (NCATS), 2013)
The campaign covered roughly 420,000 compounds. About 64,000 (15%) were called active. Not shown: some 27% with an inconclusive outcome. Calls come from the whole dose curve; as a rule, active = well fitted inhibition curve with a large enough effect; inconclusive = small, poorly fitted or top-dose-only effect; inactive = flat fitted curve, though single readings scatter. Not all results are given here.

experiment: qHTS for Inhibitors of human tyrosyl-DNA phosphodiesterase 1 (TDP1): qHTS in cells in absence of CPT; settings: DT40 Tdp1-/- hTDP1 cells, no CPT, ATP luminescence, 48 h; activity change, negative = growth inhibition: at 46.2 µM (top of the series); note: nearly all actives have a fitted effect of over 55% in size
Outline: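 Seeded 400 DT40-hTDP1 cells/well (vehicle DMSO, no 20 nM CPT); pinned compounds; ≥48 hr at 37 °C; CellTiter-Glo luminescence as viability measure.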
% is set by controls: 0 for no effect and ±100 for the full control effect; potency is the fitted concentration of half-maximal effect.

| Structure (SMILES) | activity change, negative = growth inhibition | Potency |
| --- | --- | --- |
| Cc1cccc(N2CCN(C(=O)c3cc4c(=O)[nH]c5ccccc5c4n3C)CC2)c1C |  | 18.4 µM (active) |
| CCCc1nc(-c2cc3cc(C)ccc3[nH]c2=O)no1 | -0.734% (inactive) |  |
| O=c1onc(-c2c(F)cccc2F)n1-c1ccccc1Cl | 16.1% (inactive) |  |
| C[C@@H](C(=O)N1CCNCC1)n1cc(CCC(=O)O)nn1 | -8.65% (inactive) |  |
| CC1CCCCC1NC(=O)Cn1c(=O)cnc2ccccc21 (centres undefined) | -4.01% (inactive) |  |
| Cc1nn(CCCC(=O)NCc2ccccc2Cl)c(=O)c2nccn12 | -16.9% (inactive) |  |
| Cc1nc(SCC(=O)Nc2cc(C)on2)c2c3c(sc2n1)CCCC3 | -22.6% (inactive) |  |
| CN(c1ccc(OCC(=O)OCC(=O)Nc2cccc([N+](=O)[O-])c2)cc1)S(=O)(=O)c1ccc(F)cc1 | 6.72% (inactive) |  |
| CC(NCC(=O)Nc1ccccc1C(=O)NC1CC1)c1ccccc1Cl (centres undefined) | 3.62% (inactive) |  |
| C=C(C)CNc1cc(S(=O)(=O)N2CCOCC2)ccc1Oc1ccccc1 |  | 20.6 µM (active) |
| CCOC(=O)Cc1csc(NC(=O)COc2ccc3c(C)cc(=O)oc3c2)n1 | -22.8% (inactive) |  |
| COc1ccc(Cc2cc(-c3ccc(F)cc3)n[nH]c2=O)cc1 |  | 13 µM (active) |
| COc1ccc(/C=N/NC(=O)c2ccc3c(c2)OCCO3)c(OC)c1 | -0.934% (inactive) |  |
| CC(C)(C)C(=O)CSc1nc2ccccc2o1 | -1.1% (inactive) |  |
| CCCc1ccc(OCC(O)CN2CCN(C(=O)OCC)CC2)cc1 (centres undefined) | -15.6% (inactive) |  |
| O=C(NCCc1cccc(F)c1)C1CC(O)CN1C(=O)Nc1ccccc1 (centres undefined) | -11.9% (inactive) |  |
| CCCN1C(=O)C(Cc2nc3ccccc3c(=O)n2-c2ccccc2)c2cc(C)ccc21 (centres undefined) | -12.9% (inactive) |  |
| COc1cc(C(=O)NNC(=O)CN2C(=O)NC3(CCCC3)C2=O)cc(OC)c1OC | 4.78% (inactive) |  |
| CCOc1ccc(S(=O)(=O)NCC2CCCO2)cc1 (centres undefined) | -16% (inactive) |  |
| CCSC(C)CC1C/C(=N/O)c2c(C)noc2C1 (centres undefined) | -5.32% (inactive) |  |
| COc1ccc(CCc2nc(-c3cccs3)no2)cc1 | -14.4% (inactive) |  |
| C/C(=N\NS(=O)(=O)c1ccc(Br)cc1)c1cccs1 | -15.2% (inactive) |  |
| CCOC(=O)N1CCC(NC(=O)COc2cc(=O)n(C)c3ccccc23)CC1 | -4.89% (inactive) |  |
| COc1cccc(OC)c1C(=O)Nc1nnc(C(C)C)s1 | -11.6% (inactive) |  |
| COC(=O)N(NC(=O)C(O)(C(C)C)C(C)C)c1ccccc1 | 3.81% (inactive) |  |
| O=C(O)C1C2C=CC(O2)C1C(=O)Nc1ccccn1 (centres undefined) | -28.6% (inactive) |  |

| Structure (SMILES) | activity change, negative = growth inhibition | Potency |
| --- | --- | --- |
| CC1=NNC(=O)C1CCC(=O)N/N=C\c1ccc(Cl)c(Cl)c1 (centres undefined) | 1.92% (inactive) |  |
| Cc1cc(Cl)c(S(=O)(=O)NCC2CCCO2)cc1OCC(N)=O (centres undefined) | 9.13% (inactive) |  |
| C/C(=N/NC(=S)Nc1ccccc1)c1ccc2c(c1)OCO2 |  | 0.517 µM (active) |
| O=C(Nc1cccnc1)c1cc(Cl)ccc1Cl | 14.2% (inactive) |  |
| Cc1csc(NC(=O)c2ccc(-c3ccc(Cl)cc3Cl)o2)n1 |  | 5.17 µM (active) |
| NS(=O)(=O)c1ccc(CCNC(=O)Nc2ccc(Cl)cc2)cc1 | -22.3% (inactive) |  |
| CCCCNC(=O)CSc1nnc(-c2ccco2)n1C | -13.5% (inactive) |  |
| COc1ccc(C(=O)NC(C)Cn2nc(C)cc2C)cc1OC1CCN(C(C)=O)CC1 (centres undefined) | -0.393% (inactive) |  |
| CC1(C(=O)NCc2ccccc2)CSCC(=O)N1CCCN1CCOCC1 (centres undefined) | 21.3% (inactive) |  |
| Fc1ccc(-c2nnc(CSc3nnc(-c4ccc5c(c4)OCO5)o3)o2)cc1 | 0.842% (inactive) |  |
| CCCc1cc(=O)[nH]c(SCc2ccc(C#N)cc2)n1 | -8.85% (inactive) |  |
| COC(=O)C1CCN(C(=O)NC2CC(=O)N(c3ccc4c(c3)OCCO4)C2)CC1 (centres undefined) | 0.284% (inactive) |  |
| Cc1noc(C)c1CCC(=O)O | 1.68% (inactive) |  |
| Cc1cc(C(=O)N/N=C/c2ccccc2[N+](=O)[O-])c(C)o1 | -20.6% (inactive) |  |
| COc1ccc(-n2nnnc2CNC(=O)c2ccc3ccccc3c2)cc1 | -26.4% (inactive) |  |
| O=C(Nc1ccc(-c2ccc3nncn3n2)cc1)C1CCCCC1 |  | 16.4 µM (active) |
| CC(=O)N1N=C(c2ccccc2)OC1c1cccnc1 (centres undefined) | -18.3% (inactive) |  |
| CCCCNC(=O)OCCSCCS(=O)(=O)c1ccc(Cl)cc1 | -14.4% (inactive) |  |
| CCc1ccc(NC(=O)c2sc3nc4c(cc3c2N)CN(CC)CC4)cc1 |  | 18.4 µM (active) |
| CCOC(=O)C1(C)NC(c2ccco2)C2C(=O)N(c3ccccc3)C(=O)C21 (centres undefined) | 4.49% (inactive) |  |
| CC(C)c1nc(-c2ccccn2)no1 | -11.4% (inactive) |  |
| CCCCC(=O)Nc1nc(C)c(-c2csc(Nc3ccc(Cl)cc3)n2)s1 |  | 23.1 µM (active) |
| COc1ccc2ccccc2c1CNCc1ccccn1 | -28.3% (inactive) |  |
| O=C(Cc1ccc(Cl)cc1)NC1CCS(=O)(=O)C1 (centres undefined) | 12.7% (inactive) |  |
| COc1ccc(S(=O)(=O)Nc2ccc3c(c2)OCO3)cc1Cl | -29.2% (inactive) |  |
| O=C(Nc1nnc(CCc2ccccc2)s1)C1CCCO1 (centres undefined) | -8.27% (inactive) |  |

| Structure (SMILES) | activity change, negative = growth inhibition | Potency |
| --- | --- | --- |
| Cc1[nH]n(C(N)=S)c(=O)c1N=Nc1ccc(Cl)cc1Cl | -0.416% (inactive) |  |
| O=C(Cn1cnc([N+](=O)[O-])n1)NCCc1ccccc1 | 2.11% (inactive) |  |
| CCCCOc1ccc(C(C)(O)CCN2CCOCC2)cc1 (centres undefined) | -21.9% (inactive) |  |
| Fc1cccc2ncnc(OCc3ccccc3)c12 | 0.0434% (inactive) |  |
| O=C(Nc1cc(S(=O)(=O)N2CCOCC2)ccc1Cl)c1cc(=O)c2ccccc2o1 |  | 20.6 µM (active) |
| O=C(O)C1CCC(CNS(=O)(=O)c2ccc(Br)cc2)CC1 (centres undefined) | 18.6% (inactive) |  |
| COC(=O)CSc1nnc(NC(=O)CCc2ccccc2)s1 | -27.7% (inactive) |  |
| NC(=O)c1cc(-c2cccnc2)nc2ccc(Br)cc12 | -13.9% (inactive) |  |
| CC(=O)[C@@]12O[C@@H]1C[C@H]1[C@@H]3CC[C@H]4C[C@@H](O)CC[C@]4(C)[C@H]3CC[C@@]12C | -1.05% (inactive) |  |
| Cc1ccccc1NC(=O)CSc1nc2ccc(Nc3nc(N4CCOCC4)nc(N4CCOCC4)n3)cc2s1 |  | 14.6 µM (active) |
| CCCN(CCC)CCNC(=O)c1ccc2c(c1)NC(=O)C(CS(=O)(=O)Cc1cccc(Br)c1)N2 (centres undefined) | -13.6% (inactive) |  |
| O=C1/C(=C\c2ccc(O)cc2)CCC1CNc1ccc(Cl)cc1 (centres undefined) |  | 3.26 µM (active) |
| Nc1ccc(/C=C/c2ccnc3ccccc23)c([N+](=O)[O-])c1 |  | 10 µM (active) |
| Nc1nc(Br)c2ccccc2c1-c1ccc(F)cc1 | -14.7% (inactive) |  |
| COc1ccccc1NC(=O)Cn1cnc2ccc(S(=O)(=O)N3CCC(C)CC3)cc2c1=O |  | 23.1 µM (active) |
| Cc1ccc(NC(=O)NC2CCCCC2)cc1S(=O)(=O)N1CCOCC1 | -4.9% (inactive) |  |
| CN(C(=O)c1ccno1)c1nnc(-c2cccnc2)s1 | -0.876% (inactive) |  |
| COc1cccc(Nc2ncc3ncc(=O)n(C4CC4)c3n2)c1 |  | 11.6 µM (active) |
| O=S(=O)(Nc1ccc(-n2cnnn2)cc1)c1ccc(Cl)cc1 | 0.723% (inactive) |  |
| S=C(Nc1cccc(Cl)c1)Nc1ccc2cn[nH]c2c1 | -3.53% (inactive) |  |
| CCC(=O)N1CCC(C)(C(=O)Nc2cc(OC)c(OC)c(OC)c2)C1 (centres undefined) | 11.7% (inactive) |  |
| CC/C(=N/Nc1ccccc1)c1cnnc(SC)n1 | 8.67% (inactive) |  |
| O=C(/C=C/c1ccc(F)cc1)NCCNC(=O)/C=C/c1ccc(F)cc1 | 4.93% (inactive) |  |
| COC(=O)c1cc(NC(=O)CCS(=O)(=O)c2cc(Br)cc3c2N(C(=O)C2CC2)CC3)cc(C(=O)OC)c1 | -14.6% (inactive) |  |
| CCCOc1ccc(C(=O)C(CCC(CNCC)C(=O)c2ccc(OCCC)cc2)CNCC)cc1 (centres undefined) |  | 0.92 µM (active) |
| COc1ccc(-c2ccc3c(c2)[C@@H]2C[C@H](N(C)S(=O)(=O)c4ccccc4)[C@H]([C@H](C)O)C(=O)N2CC3)cc1 |  | 16.4 µM (active) |

| Structure (SMILES) | activity change, negative = growth inhibition | Potency |
| --- | --- | --- |
| CCC(=O)NC(NCC1CCCO1)C(Cl)(Cl)Cl (centres undefined) | -1.9% (inactive) |  |
| O=C(Nc1sc2c(c1-c1nc3ccccc3[nH]1)CCCC2)C1CC1 | -0.787% (inactive) |  |
| O=C(c1ccco1)N1CCN(c2cccc(Cl)c2)CC1 | -21.5% (inactive) |  |
| CCOc1ccc(C2/C(=C(/O)c3ccc4c(c3)CC(C)O4)C(=O)C(=O)N2CCCn2ccnc2)cc1 (centres undefined) | -4% (inactive) |  |
| O=C(NCc1ccccc1)C1CCCN(S(=O)(=O)c2cccs2)C1 (centres undefined) | -15.2% (inactive) |  |
| C=CCOC(=O)C1=C[C@H](c2ccc(Br)cc2)C[C@H](OCCCCO)O1 | -17.2% (inactive) |  |
| CCN(CC)S(=O)(=O)c1ccc(N2CCOCC2)c(C(=O)O)c1 | -3.19% (inactive) |  |
| COc1ccc(C2=NN(C(=O)CCC(=O)O)C(c3cccs3)C2)cc1OC (centres undefined) | -3.18% (inactive) |  |
| CCC(=O)Nc1ccc2nc(SCC(=O)N3CCc4ccccc43)sc2c1 |  | 10.3 µM (active) |
| N#Cc1c(NC(=O)CCCl)sc2c1CCCCC2 |  | 18.4 µM (active) |
| COc1cccc(CNCc2c(C(=O)O)n(Cc3ccc(C)cc3)c3cc(C)ccc23)c1OC |  | 16.4 µM (active) |
| Cc1nc(SCC(=O)c2ccccc2)c([N+](=O)[O-])[nH]1 | -10.8% (inactive) |  |
| CCCCn1c(N)c(N(CCC(C)C)C(=O)COC(=O)c2cccnc2OCC)c(=O)[nH]c1=O | 14.9% (inactive) |  |
| N/C(Cc1ccc([N+](=O)[O-])cc1)=N\OC(=O)C1CCCCC1 | -0.701% (inactive) |  |
| CC[C@H](C)[C@@H](C(=O)N1CCNCC1)n1cc([C@@H](N)Cc2ccc(O)cc2)nn1 | -10.6% (inactive) |  |
| CN(C)c1nc(Nc2ccc(Cl)c(Cl)c2)nc(N(C)C)n1 |  | 10.3 µM (active) |
| Cc1nc2ccccc2c(=O)n1NC(=O)c1ccccc1 | 8.1% (inactive) |  |
| O=S1(=O)CC(NCc2ccccc2)C(Nc2ccc(Cl)cc2)C1 (centres undefined) | 1.7% (inactive) |  |
| COc1ccc(CCN2CC(C(=O)OCC(=O)NCc3ccccc3Cl)CC2=O)cc1OC (centres undefined) | 26.6% (inactive) |  |
| Cc1cc(C)cc(-c2nnc(SCC(=O)NC3CC3)o2)c1 | -2.32% (inactive) |  |
| COC(=O)c1sccc1-n1cccc1C(=O)C(=O)N1CCCCC1 | -10.5% (inactive) |  |
| COc1ccc(NC(=O)CCS(=O)(=O)c2cc3c(cc2Cl)NC(=O)CO3)cc1OC | 15.1% (inactive) |  |
| Cn1c2ccccc2n2c(=O)c(=O)n(CC(=O)c3ccc(F)cc3)nc12 | 1.31% (inactive) |  |
| CCOc1ccc(S(=O)(=O)NCCC(=O)NCC(C)(C)N2CCOCC2)cc1 | -6.6% (inactive) |  |
| CC(=NCC1CCCO1)c1c(O)[nH]c(=O)[nH]c1=O (centres undefined) | -21.1% (inactive) |  |
| Cn1cnnc1SCC(=O)Nc1ccc(N2CCOCC2)cc1 | 7.4% (inactive) |  |
